Laboratory results reported in PubChem BioAssay AID485297 (National Center for Advancing Translational Sciences (NCATS), 2010).
Among all 320,000 compounds or so, about 9,100 (2.8%) were called active. Another 3% or so got no clear call; they are omitted. The sample holds actives, similar compounds and a random draw of the others, so the mix is not that of the screen. Values without a mark were called inactive. The call rests on the fitted dose curve; in most records, active means well fitted activation curve with a large enough effect; inconclusive means small, poorly fitted or top-dose-only effect; inactive means no such curve, though single readings can be large or run the other way.

Experiment: qHTS Assay for Rab9 Promoter Activators; further: nearly all actives have a fitted effect of over 60% in size; on activation, negative = inhibition: % of control where 0% means no effect
Conditions: Huh7 Rab9 promoter-luciferase reporter, luminescence, 24 h; series mostly up to 9.22 µM; activation, negative = inhibition: at the top concentration
Procedure, shortened: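 Luminescence read-out: Huh7 cells stably expressing Rab9-luciferase, treated 24 h with compound at 37 °C, then lysed with luciferase reagent for 10 min at ambient before reading.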
Potency means the concentration at half of the fitted maximal effect.

Compound | activation, negative = inhibition | Potency
COc1ccc(NC(=O)Cn2cc(C(=O)c3ccncc3)c(=O)c3cc(C)ccc32)cc1Cl | -3.25% | –
O=C(CCN1c2ccccc2Sc2ccccc21)Nc1ccccc1 | -4% | –
COc1ccc(-c2nnc(SCC(=O)c3cccs3)o2)c(OC)c1 | – | 1120 nM (active)
Cc1cc(Cl)c2oc(C(=O)N3CCC(O)(c4ccccc4)CC3)c(C)c2c1 | 2.32% | –
COc1ccc(C(=O)NCc2ccc(Cl)cc2)cc1S(=O)(=O)N1CCCC1 | -4.13% | –
COc1ccc(NC(=O)c2sc(N)nc2-c2ccccc2)cc1 | -0.349% | –
CC(C)Sc1ncnc2c1cnn2-c1ccccc1 | – | 1000 nM (active)
O=C(O)c1cccc(N=NN2CCCCCC2)c1 | – | 282 nM (active)
Brc1ccc(-c2csc(N/N=C/c3ccc4c(c3)OCO4)n2)cc1 | -5.19% | –
Cc1c(NC(=O)CSc2nnc(-c3cccnc3)n2N)c(=O)n(-c2ccccc2)n1C | 0.783% | –
CN(C)CCCN(C(=O)c1ccc(S(=O)(=O)N2CCCCCC2)cc1)c1nc2ccc(Br)cc2s1 | -1.22% | –
COc1ccc(-c2noc(CN(C)S(=O)(=O)c3ccc(C)cc3)n2)cc1 | 8.74% | –
Clc1ccc(-c2ncc3ccccn23)c(Cl)c1 | -3.01% | –
Cc1ccc(NC(=O)Nc2ccccc2)c(Br)c1 | – | 1780 nM (active)
COc1ccc(CNC(=O)c2ccc(NS(=O)(=O)c3ccc4[nH]c(=O)[nH]c4c3)cc2)cc1OC | 0.821% | –
O=C(OCc1ccc([N+](=O)[O-])cc1)c1ccccn1 | -1.27% | –
COCCNc1nc2nonc2nc1N1CCCC1c1nccs1 (stereo not drawn) | -11.2% | –
COc1ccc(-c2nc3ccccc3c(=O)n2CCc2ccc(O)cc2)cc1 | -5.76% | –
CSc1ccc(Cl)c(C(=O)OCC(=O)N2CCNC2=O)c1 | -0.409% | –
O=C1C=C(c2cccc(Cl)c2O)C[C@@H](c2ccc(F)cc2)C1 | -8.32% | –
CCOc1ccc(NC(=O)CN(C)C(=O)CCSc2ccc(F)cc2)cc1OCC | -5.95% | –
CC1CCCC(NC(=O)c2cc(-c3ccncc3)nc3ccccc23)C1C (stereo not drawn) | 13.4% | –
O=C1CCC(=O)N(c2ccccc2)N1 | -7.48% | –

Compound | activation, negative = inhibition | Potency
Cn1c(-c2ccc(C(F)(F)F)cc2)cc2onc(-c3ccccc3)c2c1=O | – | 447 nM (active)
NS(=O)(=O)c1ccccc1NC(=O)c1c(O)c2ccccc2[nH]c1=O | – | 447 nM (active)
Cc1ccc(NC(=O)NC(=O)c2ccccc2)cc1F | – | 398 nM (active)
Cc1ccc(Nc2ncnc3c2cnn3C)c(C)c1 | 4.52% | –
CC(=O)Nc1ccc(/C=N/NC(=O)c2cccs2)cc1 | – | 1260 nM (active)
O=C(CCc1ccccc1)Nc1cccc(-c2nnc(-c3ccco3)o2)c1 | 2.91% | –
COc1ccc(CNc2nccs2)cc1 | 22.9% | –
Cc1ccc(-c2cn3cc([N+](=O)[O-])ccc3n2)cc1 | – | 355 nM (active)
FC(F)(F)Oc1ccc(-c2cn3cccnc3n2)cc1 | – | 2510 nM (active)
O=C(Nc1ccc(Sc2ccc(Br)cc2)cc1)c1ccco1 | 0.424% | –
O=C(COC(=O)c1ccccn1)NNC(=O)c1ccc([N+](=O)[O-])cc1 | -4.35% | –
Cc1ccc(-c2nc3ccccc3[nH]2)cc1N | – | 1410 nM (active)
CC(C)(C)OC(=O)NCCCCCNC(=O)c1nc[nH]c1C(=O)NCc1ccccc1 | -5.73% | –
Cc1ccc(C(CC(=O)O)NC(=O)c2ccc(S(=O)(=O)N3CCCC3)cc2)cc1 (stereo not drawn) | -1.46% | –
CC(=O)Nc1ccc(Nc2cc(C)nc(Nc3ccc(NC(C)=O)cc3)n2)cc1 | 6.88% | –
CCCNC(=O)c1ccc(Cl)c(Cl)c1 | -0.125% | –
COc1cccc(CC(=O)Nc2ccc(-c3csc(C)n3)cc2)c1 | 4.45% | –
CC(C)Oc1ccc(S(=O)(=O)N2CCOCC2)cc1NC(=O)C1CCCC1 | -0.79% | –
CCC(=O)c1ccc(OCC(=O)OCC(=O)N2CCc3ccccc3C2)cc1 | -1.46% | –
COCCNc1nnc(SCC(=O)NNC(=O)c2ccco2)s1 | 1.51% | –
CC(=O)Nc1ccc(NC(=O)COc2ccc(-c3ccccc3)cc2)cc1 | -5.02% | –
COc1ccc(-c2csc(NC3OC(=O)c4ccccc43)n2)cc1 (stereo not drawn) | 3.91% | –
COc1ccc(C[C@H](C(=O)O)N2C(=O)c3ccc(C(=O)O)cc3C2=O)cc1 | -0.624% | –

Compound | activation, negative = inhibition | Potency
O=C1c2cccc(OCC(=O)N3N=C(c4cccs4)CC3c3ccc(F)cc3)c2CCN1Cc1ccccc1 (stereo not drawn) | -3.89% | –
Cc1csc2nc(COC(=O)c3cccc(N(C)C)c3)cc(=O)n12 | – | 2820 nM (active)
COC(=O)Cc1[nH]n(-c2nc3ccccc3s2)c(=O)c1C(C)=Nc1ccc(OC)cc1 | -29.5% | –
COc1ccccc1OCC(=O)Nc1c2c(nn1-c1ccc(F)cc1)CS(=O)(=O)C2 | 4.13% | –
COc1cc(/C=C2\SC(=O)NC2=O)ccc1OCc1ccc(Cl)nc1 | -1.24% [at 1.84 µM] | –
COC(=O)c1cc(Oc2ccc(S(=O)(=O)N3CCOCC3)cc2[N+](=O)[O-])cc(C(=O)OC)c1 | -6.91% | –
CCc1sc(C(=O)N2CCN(CC(=O)Nc3cccc(F)c3)CC2)cc1C | -2.46% | –
Oc1ccc(CN2CCN(c3ncccn3)CC2)cc1 | 9.57% | –
Cc1c(NC(=O)c2cc(-c3ccc(Br)cc3)on2)c(=O)n(-c2ccccc2)n1C | 1.87% | –
Cc1cc(C(F)(F)F)nc(SCC(=O)Nc2nccs2)n1 | 2.24% | –
C=C(C)CNc1cc(S(=O)(=O)N2CCOCC2)ccc1Oc1ccccc1 | -9.64% | –
CN(CC(=O)NC1CCN(Cc2ccccc2)CC1)S(=O)(=O)c1ccc(Cl)s1 | -4.41% | –
COc1cc([C@H](Cc2ccccc2)NC(C)=O)oc(=O)c1 | 3.07% | –
Cc1ccc(NC(=O)C(c2ccccc2)N2CCN(C(=O)c3ccco3)CC2)cc1 (stereo not drawn) | -8.49% | –
Cc1cccc(C)c1OCCN1CCOCC1 | 1.22% | –
CCN1/C(=C/c2ccc3ccc(C)cc3[n+]2CC)Sc2ccccc21 | -22.4% | –
CC(=O)Nc1cccc(C(=O)OCC(=O)Nc2nnc(-c3ccccc3)o2)c1 | -1.13% | –
O=C(NCC(=O)N1CCCCCCC1)c1ccccc1Cl | 19.2% | –
CC(=O)c1sc(N/N=C\c2ccc(C)cc2)nc1C | – | 2000 nM (active)
O=C(Cc1cccs1)Nc1ccc([N+](=O)[O-])cc1 | 3.07% | –
Cc1ccccc1NC(=O)NNC(=O)OC(C)(C)C | -1.38% | –
CC(C)N(C(=O)CSc1nnc(NC2CC2)s1)c1ccccc1 | -5.19% | –
